Test [1] concerns RAW-Dual. The experiment in a line: NF-kB SEAP reporter activity, fold change vs agonist alone; higher = enhanced NF-kB activity. The method, boiled down: (§1)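 After 50 nL of library stock was delivered by pin tool to RAW-Dual macrophages (50,000 cells/well, DMEM, 384-well plates), a PRR agonist was added 1 h later and the plates were kept at 37 °C, 5% CO2. Twenty hours later, IRF was read from supernatant by QuantiLuc luminescence and NF-κB by QuantiBlue absorbance at 620 nm. Reporter activity is stated as fold change over agonist-alone wells. Wells with IncuCyte confluency under 70% of agonist controls in both mask sets were counted as cytotoxic.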

Test [2] deals with RAW-Dual. Put plainly: NF-kB SEAP reporter activity, fold change vs agonist alone; cytotoxicity flag (confluency mask): not cytotoxic; higher = enhanced NF-kB activity. The method, boiled down:
as §1

The test system of test [3] is RAW-Dual. The experiment in a line: NF-kB SEAP reporter activity, fold change vs agonist alone; cytotoxicity flag (confluency mask): cytotoxic (confluency <70% of control); higher = enhanced NF-kB activity. The method, boiled down:
as §1

The mark [4] stands for this setting: library stock concentration (final ~1000-fold dilution): 10 mM, cytotoxicity flag (confluency mask): not cytotoxic, agonist: Imiquimod (TLR7) […].
[5] abbreviates: library stock concentration (final ~1000-fold dilution): 10 mM, cytotoxicity flag (confluency mask): not cytotoxic, agonist: MPLA (TLR4) […].
[6] abbreviates: agonist: ODN 1826 (TLR9) 0.5 ug/mL.
[7] abbreviates: agonist: Pam2CSK4 (TLR2/6) 0.1 ug/mL.
Where [8] appears, read: agonist: Pam3CSK4 (TLR2/1) 0.1 ug/mL.
Where [9] appears, read: library stock concentration (final ~1000-fold dilution): 10 mM, cytotoxicity flag (confluency mask): cytotoxic (confluency <70% of control), agonist: MPLA (TLR4) […].

SMILES strings stand for the structures. The full ranking holds about 2,900 compounds; the median of “NF-kB SEAP reporter activity, fold change vs agonist alone” is about 0.99, and the highest 2% start at about 2.6. Shown is part of a subset that was picked to be rich in the highest values.

The results in this text go back to the supplement of paper PMC10037445.

Take `Cl.Cl.NC1CCC(NC2CC2c2ccccc2)CC1` (stereo unspecified): the “NF-kB SEAP reporter activity” value in test [1] (setting [4]) worked out at 1.03; in test [1] (setting [5]), 1.37.
Regarding `CC12CCC(=O)C=C1C=CC1C2CCC2(C)C1CCC21CCC(=O)O1` (stereo unspecified) (library stock concentration (final ~1000-fold dilution): 10 mM), the “NF-kB SEAP reporter activity” value in test [2] (agonist: LPS (TLR4) 0.1 ug/mL) was 0.949; in test [2] (setting [6]), 1.05; in test [2] (setting [7]), 0.849; in test [2] (setting [8]), 0.874.
With `CC12CCC(=O)C=C1C=CC1C2CCC2(C)C1CCC21CCC(=O)O1` (stereo unspecified), the “NF-kB SEAP reporter activity” value in test [1] (setting [5]) came to 1.05.
Turning to `Cl.O=C1Cc2cc(CCN3CCN(c4nsc5ccccc45)CC3)c(Cl)cc2N1` (library stock concentration (final ~1000-fold dilution): 10 mM), the “NF-kB SEAP reporter activity” value in test [2] (agonist: LPS (TLR4) 0.1 ug/mL) turned out to be 0.912; in test [2] (setting [6]) it was 0.338; in test [2] (setting [7]), 0.746; in test [2] (setting [8]), 0.865.
As to `Cl.O=C1Cc2cc(CCN3CCN(c4nsc5ccccc45)CC3)c(Cl)cc2N1`, the entries for the “NF-kB SEAP reporter activity” value in test [1] (setting [4]) and in test [1] (setting [5]) were 0.412 and 0.73, respectively.
Taken in the same sequence, the figures for `O=C1Nc2ccc(CN3C(=O)CSC3=O)cc2/C1=C/c1cc(CN2CCOCC2)c[nH]1` were 1.07 and 1.43.
For `O=C1Nc2ccc(CN3C(=O)CSC3=O)cc2/C1=C/c1cc(CN2CCOCC2)c[nH]1` (library stock concentration (final ~1000-fold dilution): 10 mM), the “NF-kB SEAP reporter activity” value in test [2] (agonist: LPS (TLR4) 0.1 ug/mL) turned out to be 1.89; in test [2] (setting [6]), 1.3; in test [2] (setting [7]) it was 0.605; in test [2] (setting [8]), 1.13.
Taken in the same sequence, the figures for `CCC(=O)OC(OP(=O)(CCCCc1ccccc1)CC(=O)N1CC(C2CCCCC2)CC1C(=O)O)C(C)C` (stereo unspecified) (library stock concentration (final ~1000-fold dilution): 10 mM water) were 0.941, 1.05, 1.01 and 0.946.
On to `CCC(=O)OC(OP(=O)(CCCCc1ccccc1)CC(=O)N1CC(C2CCCCC2)CC1C(=O)O)C(C)C` (stereo unspecified), for which the “NF-kB SEAP reporter activity” value worked out at 0.795 in test [1] (library stock concentration (final ~1000-fold dilution): 10 mM water, cytotoxicity flag (confluency mask): not cytotoxic, agonist: Imiquimod (TLR7) […]) and 0.935 in test [1] (library stock concentration (final ~1000-fold dilution): 10 mM water, cytotoxicity flag (confluency mask): not cytotoxic, agonist: MPLA (TLR4) […]).
Regarding `CN(C)c1ccc(O)c2c1CC1CC3C(N(C)C)C(=O)C(C(N)=O)=C(O)C3(O)C(=O)C1=C2O` (stereo unspecified), the “NF-kB SEAP reporter activity” value in test [1] (library stock concentration (final ~1000-fold dilution): 5 mM, cytotoxicity flag (confluency mask): not cytotoxic, agonist: Imiquimod (TLR7) […]) stood at 1.25; in test [1] (library stock concentration (final ~1000-fold dilution): 5 mM, cytotoxicity flag (confluency mask): not cytotoxic, agonist: MPLA (TLR4) […]), 0.933.
`CN(C)c1ccc(O)c2c1CC1CC3C(N(C)C)C(=O)C(C(N)=O)=C(O)C3(O)C(=O)C1=C2O` (stereo unspecified) (library stock concentration (final ~1000-fold dilution): 5 mM): the “NF-kB SEAP reporter activity” value in test [2] (agonist: LPS (TLR4) 0.1 ug/mL) came to 1.03; in test [2] (setting [6]) it was 1.15; in test [2] (setting [7]) it was 0.833; in test [2] (setting [8]), 0.759.
For the compound `CN(C)CCC=C1c2ccccc2C(C)(C)c2ccccc21.Cl`, the “NF-kB SEAP reporter activity” value in test [1] (setting [9]) is 1.4.
In the case of `CN(C)CCC=C1c2ccccc2C(C)(C)c2ccccc21.Cl` (library stock concentration (final ~1000-fold dilution): 10 mM), the “NF-kB SEAP reporter activity” value amounted to 1.45 in test [3] (agonist: LPS (TLR4) 0.1 ug/mL), 0.727 in test [3] (setting [6]), 0.53 in test [3] (setting [7]) and 0.8 in test [3] (setting [8]).
Taken in the same sequence, the figures for `O=C(NO)c1cnc(NC2(c3ccccc3)CC2)nc1` (library stock concentration (final ~1000-fold dilution): 10 mM) were 2.94, 1.6, 0.654 and 1.4.
`O=C(NO)c1cnc(NC2(c3ccccc3)CC2)nc1`: the “NF-kB SEAP reporter activity” value was 1.46 in test [1] (library stock concentration (final ~1000-fold dilution): 10 mM, cytotoxicity flag (confluency mask): cytotoxic (confluency <70% of control), agonist: Imiquimod (TLR7) […]) and 2.22 in test [1] (setting [9]).
On to `CC(C)NCC(O)COc1ccc(COCCOC(C)C)cc1.O=C(O)/C=C/C(=O)O` (stereo unspecified), for which the “NF-kB SEAP reporter activity” value in test [1] (setting [4]) was found to be 0.869; in test [1] (setting [5]), 1.02.
For `CC(C)NCC(O)COc1ccc(COCCOC(C)C)cc1.O=C(O)/C=C/C(=O)O` (stereo unspecified) (library stock concentration (final ~1000-fold dilution): 10 mM), the “NF-kB SEAP reporter activity” value in test [2] (agonist: LPS (TLR4) 0.1 ug/mL) was 1.05; in test [2] (setting [6]), 0.873; in test [2] (setting [7]), 0.984; in test [2] (setting [8]), 1.03.
Turning to `Cc1ccc(-c2c(-c3nn(C)c4ncnc(N5CCC(N6CCCCC6)C5)c34)cnn2C)cc1` (stereo unspecified) (library stock concentration (final ~1000-fold dilution): 10 mM), the “NF-kB SEAP reporter activity” value in test [2] (agonist: LPS (TLR4) 0.1 ug/mL) amounted to 1.57; in test [2] (setting [6]), 0.856; in test [2] (setting [7]) it was 1.21; in test [2] (setting [8]), 1.16.
With `Cc1ccc(-c2c(-c3nn(C)c4ncnc(N5CCC(N6CCCCC6)C5)c34)cnn2C)cc1` (stereo unspecified), the figures for the “NF-kB SEAP reporter activity” value in test [1] (setting [4]) and in test [1] (setting [5]) were 0.947 and 1.09, respectively.
Take `Cc1nc(Nc2ncc(C(=O)Nc3c(C)cccc3Cl)s2)cc(N2CCN(CCO)CC2)n1.O`: the “NF-kB SEAP reporter activity” value in test [1] (setting [4]) is 0.326; in test [1] (setting [5]), 0.715.
As for `Cc1nc(Nc2ncc(C(=O)Nc3c(C)cccc3Cl)s2)cc(N2CCN(CCO)CC2)n1.O` (library stock concentration (final ~1000-fold dilution): 10 mM), the “NF-kB SEAP reporter activity” value in test [2] (agonist: LPS (TLR4) 0.1 ug/mL) was determined as 1.33; in test [2] (setting [6]) it was 0.661; in test [2] (setting [7]), 0.283; in test [2] (setting [8]) it was 0.215.
For `CC1OC(OC2CCC3(C)C(CCC4(C)C3C=CC35OCC6(CCC(C)(C)CC63)C(O)CC45C)C2(C)CO)C(O)C(OC2OC(CO)C(O)C(O)C2O)C1O` (stereo unspecified), the “NF-kB SEAP reporter activity” value in test [1] (setting [9]) stood at 0.319.
Turning to `CC1OC(OC2CCC3(C)C(CCC4(C)C3C=CC35OCC6(CCC(C)(C)CC63)C(O)CC45C)C2(C)CO)C(O)C(OC2OC(CO)C(O)C(O)C2O)C1O` (stereo unspecified) (library stock concentration (final ~1000-fold dilution): 10 mM), the “NF-kB SEAP reporter activity” value in test [3] (agonist: LPS (TLR4) 0.1 ug/mL) was determined as 0.221; in test [3] (setting [6]) it was 0.257; in test [3] (setting [7]), 0.0991; in test [3] (setting [8]), 0.143.
On to `NC(=O)c1ccccn1` (library stock concentration (final ~1000-fold dilution): 10 mM), for which the “NF-kB SEAP reporter activity” value in test [2] (agonist: LPS (TLR4) 0.1 ug/mL) was 1.07; in test [2] (setting [6]), 0.942; in test [2] (setting [7]), 1.06; in test [2] (setting [8]), 0.836.
The corresponding values for `Clc1ccc(N/N=C(\c2ccccc2)c2ccccn2)nc1` (library stock concentration (final ~1000-fold dilution): 10 mM) are 4.59, 1.18, 0.556 and 1.76.
Consider `NC(=O)c1ccccn1`, for which the “NF-kB SEAP reporter activity” value in test [1] (setting [5]) was 1.08.
Turning to `Clc1ccc(N/N=C(\c2ccccc2)c2ccccn2)nc1`, the figures for the “NF-kB SEAP reporter activity” value in test [1] (setting [4]) and in test [1] (setting [5]) were 1.5 and 2.77, respectively.
